Experimental data published in PubChem BioAssay.
Active and inactive are the calls of the source. Unless noted, no rule for the calls is given here.

Columns and labels:
[1] = compounds binding Alexa647 anti-His antibody – biochemical, small-molecule microarray, 635 nm fluorescence, artefact control for SMM control protein annotation, primary screen (AID 1128); conditions: higher = more signal;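 also: score merges feature fluorescence with signal-to-noise for each printed compound spot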
[2] = tested on: Human papillomavirus type 1a E7 protein (residues 1-88); test: HPV1a E7 small-molecule binders, primary screen, biochemical, small-molecule microarray, residues 1-88, 635 nm (AID 1129); conditions: small-molecule microarray binding, fluorescence 635 nm; higher = more signal
[3] = biological target: Focal adhesion kinase 1 (Homo sapiens) (UniProt Q05397); test: PTK2 protein binding on printed compound slides – biochemical, small-molecule microarray, 635/667 nm fluorescence, BSA, DTT, primary screen (AID 1130); conditions: 635 nm fluorescence, higher = more signal;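 also: composite of spot emission at 667 nm and signal to noise over triplicate slides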
Chain of Focal adhesion kinase 1 (Homo sapiens) (Q05397 whole entry, looked up): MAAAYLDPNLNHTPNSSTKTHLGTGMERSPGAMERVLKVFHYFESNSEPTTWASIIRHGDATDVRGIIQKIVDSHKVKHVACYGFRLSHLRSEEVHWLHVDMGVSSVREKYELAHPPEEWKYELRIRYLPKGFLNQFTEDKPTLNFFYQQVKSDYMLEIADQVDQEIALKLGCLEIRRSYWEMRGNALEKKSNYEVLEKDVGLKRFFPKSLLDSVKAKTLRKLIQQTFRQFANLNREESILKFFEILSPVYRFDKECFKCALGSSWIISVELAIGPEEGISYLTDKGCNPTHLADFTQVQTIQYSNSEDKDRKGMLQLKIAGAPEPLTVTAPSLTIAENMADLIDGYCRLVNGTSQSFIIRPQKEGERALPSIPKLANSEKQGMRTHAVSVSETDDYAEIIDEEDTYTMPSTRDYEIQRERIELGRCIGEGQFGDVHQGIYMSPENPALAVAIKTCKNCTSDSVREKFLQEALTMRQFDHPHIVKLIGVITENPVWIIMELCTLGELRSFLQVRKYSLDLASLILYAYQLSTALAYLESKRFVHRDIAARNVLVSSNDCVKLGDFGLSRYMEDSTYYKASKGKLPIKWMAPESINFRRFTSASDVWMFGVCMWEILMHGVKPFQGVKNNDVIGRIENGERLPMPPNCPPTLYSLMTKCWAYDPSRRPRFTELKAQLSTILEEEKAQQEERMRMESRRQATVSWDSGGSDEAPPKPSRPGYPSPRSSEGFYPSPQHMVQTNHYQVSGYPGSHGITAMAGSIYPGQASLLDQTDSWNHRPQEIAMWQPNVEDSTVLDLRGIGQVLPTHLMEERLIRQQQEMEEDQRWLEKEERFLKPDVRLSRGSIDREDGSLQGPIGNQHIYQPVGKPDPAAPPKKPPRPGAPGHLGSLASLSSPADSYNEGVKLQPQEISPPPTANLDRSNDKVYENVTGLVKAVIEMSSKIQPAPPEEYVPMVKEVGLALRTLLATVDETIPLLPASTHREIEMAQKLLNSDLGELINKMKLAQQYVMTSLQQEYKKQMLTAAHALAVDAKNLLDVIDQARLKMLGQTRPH

[4] = tested on: Fibrinogen (Alexa647-labelled); test: Alexa647-fibrinogen binding to printed small molecules – biochemical, small-molecule microarray, 635/667 nm fluorescence, artefact control for SMM control-protein annotation, profiling panel (AID 1131); conditions: fibrinogen-A647 binding fluorescence, higher = more signal;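 also: z-score merges 667 nm fluorescence with per-spot signal-to-noise over triplicate slides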
[5] = biological target: Follistatin (Homo sapiens) (UniProt P19883); test: FST protein binding to printed compounds – biochemical, small-molecule microarray, 635/667 nm fluorescence, primary screen (AID 1132); conditions: 635 nm fluorescence, higher = more signal
Chain of Follistatin (Homo sapiens) (P19883 whole entry, looked up): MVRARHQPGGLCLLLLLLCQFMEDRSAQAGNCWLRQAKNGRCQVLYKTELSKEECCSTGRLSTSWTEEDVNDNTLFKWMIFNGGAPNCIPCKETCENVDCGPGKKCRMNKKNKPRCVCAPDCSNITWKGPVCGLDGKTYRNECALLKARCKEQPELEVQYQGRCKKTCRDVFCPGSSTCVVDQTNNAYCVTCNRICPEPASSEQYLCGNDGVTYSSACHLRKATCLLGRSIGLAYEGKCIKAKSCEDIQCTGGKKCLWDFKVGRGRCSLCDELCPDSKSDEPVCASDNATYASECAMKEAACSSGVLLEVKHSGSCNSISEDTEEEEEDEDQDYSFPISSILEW

[6] = biological target: Fibroblast growth factor 2 (Homo sapiens) (UniProt P09038); test: basic fibroblast growth factor binding to printed compounds – biochemical, small-molecule microarray, 635/667 nm fluorescence, primary screen (AID 1133); conditions: FGF2, fluorescence 635/667, higher = more signal
Chain of Fibroblast growth factor 2 (Homo sapiens) (P09038 whole entry, looked up): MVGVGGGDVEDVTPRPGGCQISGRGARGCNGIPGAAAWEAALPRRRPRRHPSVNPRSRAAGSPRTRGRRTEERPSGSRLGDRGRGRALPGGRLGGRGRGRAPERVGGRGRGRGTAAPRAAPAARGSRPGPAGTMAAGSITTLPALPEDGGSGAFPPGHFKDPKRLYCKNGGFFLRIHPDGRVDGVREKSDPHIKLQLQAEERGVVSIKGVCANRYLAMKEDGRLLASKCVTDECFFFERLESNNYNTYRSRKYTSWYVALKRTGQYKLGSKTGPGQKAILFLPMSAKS

[7] = JC-1 mitochondrial potential readout, lung cancer cells – cell-based, A549, JC-1 fluorescence, basal, 24 h, 100 nL, profiling panel (AID 1138); conditions: higher = more signal;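 also: A549 lung adenocarcinoma cells under basal conditions with no added stimulus; test concentration not given here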
[8] = tested on: Lefty1; test: Lefty1 protein binding to printed compounds – biochemical, small-molecule microarray, 635/667 nm fluorescence, primary screen (AID 1139); conditions: fluorescence 635/667, higher = more signal
[9] = tested on: wheat germ agglutinin (Triticum aestivum), Alexa647-labelled; test: Alexa647-WGA lectin binding to printed small molecules – biochemical, small-molecule microarray, 635/667 nm fluorescence, artefact control for SMM control-protein annotation, profiling panel (AID 1140); conditions: WGA-A647 binding, 635 nm fluorescence, higher = more signal;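 also: score merges 667 nm feature emission with signal to noise over triplicate slides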
[10] = biological target: Luciferin 4-monooxygenase (Photinus pyralis) (UniProt P08659); test: inhibition of purified Photinus pyralis luciferase – biochemical, luminescence, purified enzyme, 2006 set, primary screen (AID 1141); conditions: purified firefly luciferase, SteadyGlo luminescence, 30 min; higher = more signal, called active from +8 up or from −8 down;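 also: cell-free assay with purified firefly luciferase at 100 ng per well in PBS; test concentration not given here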
Chain of Luciferin 4-monooxygenase (Photinus pyralis) (P08659 whole entry, looked up): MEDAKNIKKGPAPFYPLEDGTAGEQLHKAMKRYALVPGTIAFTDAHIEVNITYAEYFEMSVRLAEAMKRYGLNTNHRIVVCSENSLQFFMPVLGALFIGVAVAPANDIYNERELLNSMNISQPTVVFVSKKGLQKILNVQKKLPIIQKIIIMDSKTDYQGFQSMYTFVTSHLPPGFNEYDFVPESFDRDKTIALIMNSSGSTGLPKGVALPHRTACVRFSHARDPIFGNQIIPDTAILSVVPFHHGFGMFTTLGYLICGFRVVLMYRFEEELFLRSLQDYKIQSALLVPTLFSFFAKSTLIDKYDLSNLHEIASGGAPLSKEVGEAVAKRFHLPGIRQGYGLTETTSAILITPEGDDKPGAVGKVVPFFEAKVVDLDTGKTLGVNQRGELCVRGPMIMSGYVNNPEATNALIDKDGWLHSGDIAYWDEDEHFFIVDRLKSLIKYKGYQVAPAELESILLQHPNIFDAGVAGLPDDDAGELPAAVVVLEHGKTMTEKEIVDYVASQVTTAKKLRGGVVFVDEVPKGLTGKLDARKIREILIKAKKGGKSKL

[11] = tested on: Wnt5a (protein binding on small-molecule microarray); test: small molecules binding Wnt5a protein – biophysical, small-molecule microarray, 635/667 nm fluorescence, primary screen (AID 1142); conditions: 635 nm fluorescence, higher = more signal;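 also: fluorescence read at 667 nm with signal to noise per printed feature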
[12] = ATP-based viability of Huh7 replicon cells – cell-based, CellTiter-Glo luminescence, basal, 48 h, cytotoxicity control for HCV replication inhibitor project, primary screen (AID 1143); conditions: higher = more signal, called active from +8 up or from −8 down;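 also: Huh7 hepatoma cells carrying a hepatitis C replication reporter with no stimulus; test concentration not given here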
[13] = Pseudomonas biofilm growth suppression – PAO1 strain, BacTiter-Glo luminescence, LB-PBS, primary screen (AID 1144); conditions: P. aeruginosa PAO1 biofilm, 12 h, higher = more signal
[14] = basal CRE-LacZ reporter activity in PC12 – cell-based, unstimulated, primary screen (AID 1145); conditions: no forskolin, luminescence, 4.5 h, higher = more signal, called active from +8 up or from −8 down
[15] = forskolin-driven CRE-LacZ activity in PC12 – cell-based, CRE-LacZ reporter, forskolin-stimulated, primary screen (AID 1146); conditions: luminescence, 4.5 h, higher = more signal, called active from +8 up or from −8 down;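 also: PC12 cells with 6xCRE LacZ reporter stimulated by forskolin 10 µM; beta-galactosidase reporter signal reflecting CREB driven transcription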
[16] = biological target: Streptavidin (Streptomyces avidinii) (UniProt P22629); test: compounds binding control protein streptavidin – biophysical, small-molecule microarray, 635/667 nm fluorescence, artefact control for SMM compound annotation, primary screen (AID 1147); conditions: higher = more signal;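 also: signal reflects streptavidin binding to arrayed compounds as a control protein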
Chain of Streptavidin (Streptomyces avidinii) (P22629 whole entry, looked up): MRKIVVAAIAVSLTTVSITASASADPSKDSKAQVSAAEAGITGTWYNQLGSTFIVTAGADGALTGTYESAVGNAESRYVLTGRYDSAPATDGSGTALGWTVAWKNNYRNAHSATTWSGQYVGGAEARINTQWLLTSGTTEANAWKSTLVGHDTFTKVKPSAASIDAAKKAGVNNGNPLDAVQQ

[17] = probe aInhba binding on compound microarray – biochemical, small-molecule microarray, 635/667 nm fluorescence, primary screen (AID 1148); conditions: higher = more signal;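 also: score merges 667nm spot fluorescence with signal-to-noise for antibody binding to printed compounds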
[18] = biological target: Torsin-1A (Homo sapiens) (UniProt O14656); test: TOR1A wild-type binding on microarray – cell lysate, small-molecule microarray, lysate, 635/667 nm, primary screen (AID 1149); conditions: COS7 hTOR1A-WT lysate, 635 nm fluorescence, higher = more signal
Chain of Torsin-1A (Homo sapiens) (O14656 whole entry, looked up): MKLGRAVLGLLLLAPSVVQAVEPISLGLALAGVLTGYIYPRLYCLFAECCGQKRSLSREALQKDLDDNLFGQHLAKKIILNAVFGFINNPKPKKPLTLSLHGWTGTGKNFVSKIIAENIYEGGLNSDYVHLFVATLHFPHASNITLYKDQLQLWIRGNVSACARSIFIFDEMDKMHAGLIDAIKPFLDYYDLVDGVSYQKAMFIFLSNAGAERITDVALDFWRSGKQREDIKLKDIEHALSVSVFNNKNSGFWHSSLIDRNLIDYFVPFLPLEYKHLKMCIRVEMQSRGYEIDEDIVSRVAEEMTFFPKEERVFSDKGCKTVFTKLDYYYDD

[19] = biological target: Torsin-1A (Homo sapiens) (UniProt O14656); test: torsin A mutant lysate binding on microarrays – cell lysate, small-molecule microarray, COS7 lysate, 635/667 nm fluorescence, primary screen (AID 1150); conditions: COS7 hTOR1A mutant lysate, 635 nm fluorescence, higher = more signal;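 also: score pools 667 nm emission and signal to noise measuring lysate protein binding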
[20] = tested on: Sonic hedgehog protein (Shh); test: Sonic hedgehog microarray binding compounds – biochemical, small-molecule microarray, 635/667 nm fluorescence, primary screen (AID 1151); conditions: 635 nm fluorescence, higher = more signal;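 also: Shh protein binding to compounds spotted on small-molecule microarray slides; score combines spot fluorescence intensity with signal-to-noise across triplicate slides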

SMILES	composite z-score [1]	composite z-score [2]	composite z-score [3]	composite z-score [4]	composite z-score [5]	composite z-score [6]	z-score [7]	composite z-score [8]	composite z-score [9]	z-score [10]	composite z-score [11]	z-score [12]	z-score [13]	z-score [14]	z-score [15]	composite z-score [16]	composite z-score [17]	composite z-score [18]	composite z-score [19]	composite z-score [20]
CO[C@H]1O[C@H](CO)[C@@H](OC(=O)CCc2ccccc2)[C@@H]2OC(=O)[C@@H](Cc3ccccc3)C/C=C/C[C@H](Cc3ccccc3)C(=O)O[C@@H]12	0.623	1.03	0.178	0.28	1.28	1.31	2.11	0.396	0.0856	0.769 (inactive)	0.411	-2.33 (inactive)	-0.605 (inactive)	-0.655 (inactive)	-0.43 (inactive)	0.29	-0.315	-0.293	0.169	0.476
CCOC(=O)[C@@H]1CCCCN1C(=O)C(=O)OC	0.234	0.504	0.1	-0.23	0.479	0.894	-0.309	1.29	-0.48	0.0296 (inactive)	0.214	0.474 (inactive)	0.594 (inactive)	0.362 (inactive)	1.56 (inactive)	-0.0957	0.0118	0.188	-0.144	0.901
CC(C)c1ccc(NN2C(C(O)c3ccc(C#N)cc3)C=CC3C(=O)N(c4ccccc4)C(=O)C32)cc1 (stereo not given)	0.433	1.21	1.97	1.04	1.01	-0.14	-0.131	-0.278	0.949	-0.973 (inactive)	0.248	-0.687 (inactive)	-0.803 (inactive)	0.812 (inactive)	0.802 (inactive)	1.96	0.41	0.0628	0.579	-0.163
N[C@@H](Cc1ccccc1)C(=O)NCc1cn(Cc2ccccc2)nn1	0.615	-0.096	-0.519	0.395	1.15	0.416	0.154	0.2	0.309	-0.352 (inactive)	-0.0432	0.609 (inactive)	0.391 (inactive)	0.381 (inactive)	-0.644 (inactive)	0.0584	0.0464	1.14	0.186	0.822
C=CCNC(=O)[C@@H]1[C@H]2C(=O)O[C@H](c3ccccc3)[C@H](c3ccccc3)N2[C@H](c2ccc(OCCO)cc2)[C@@]12C(=O)N(C(=O)OCCOC)c1ccc(C#Cc3ccc(OC)cc3)cc12	0.81	1.16	0.066	0.785	1.27	0.93	-1.41	0.901	0.939	-0.728 (inactive)	0.0609	-2.81 (inactive)	0.543 (inactive)	0.476 (inactive)	-0.222 (inactive)	0.613	0.0497	0.105	-0.0165	1.88
C=C[C@@H](CO)N(Cc1ccc(OC)cc1)S(=O)(=O)c1ccc(Br)cc1	1.53	0.687	0.188	-0.0952	0.351	0.965	0.739	-0.327	0.316	0.356 (inactive)	-0.0447	-3.07 (inactive)	-0.445 (inactive)	-0.104 (inactive)	-0.895 (inactive)	0.396	-0.154	1.16	1.13	-0.0145
CCCN1C(=O)[C@]2(Cc3ccccc31)N=C(c1ccc(OCCCO)cc1)O[C@@H]2c1ccccc1	1.18	1.22	0.867	0.971	1.3	0.716	-0.23	0.56	1.11	-0.133 (inactive)	0.489	-5.07 (inactive)	-2.3 (inactive)	0.344 (inactive)	-0.647 (inactive)	0.899	-0.0087	0.738	0.423	1.12
CN1C2C=C(CCCO)C(C3C(=O)N(C(N)=O)C(=O)C32)C1C1CC1 (stereo not given)	0.352	0.186	-0.158	0.481	-0.0169	-0.148	0.771	0.145	-0.123	-0.938 (inactive)	-0.173	-0.122 (inactive)	0.57 (inactive)	0.522 (inactive)	0.373 (inactive)	-0.0742	-0.0963	0.0337	0.143	0.316
CCCC=C(CCC)[C@@H](NS(=O)(=O)c1ccc(C(F)(F)F)cc1)c1ccccc1	0.294	0.887	0.672	0.698	0.225	-0.148	-2.69	-0.141	0.663	2.72 (inactive)	0.001	-1.09 (inactive)	-0.869 (inactive)	-0.565 (inactive)	1.32 (inactive)	0.578	0.156	-0.0214	-0.0562	0.108
C=CCNC(=O)[C@@H]1[C@H]2C(=O)O[C@H](c3ccccc3)[C@H](c3ccccc3)N2[C@H](c2ccccc2OCCO)[C@@]12C(=O)N(C(=O)OCCOC)c1ccc(C#CC3(O)CCCCCC3)cc12	0.713	1.22	0.894	0.905	1.34	0.924	-1.2	0.988	0.323	0.558 (inactive)	0.238	-4.26 (inactive)	-0.0868 (inactive)	-1.02 (inactive)	-0.965 (inactive)	0.159	0.115	0.759	0.631	1.58
